# Test results taken from PubChem BioAssay (Tox21).
# Values without a mark were called inactive. Records with an inconclusive call do not appear. A call without a number means that no potency is given here. The source made the active and inactive calls. Unless noted, the call rests on the fitted dose curve; in most records, active means well fitted curve in the direction sought with a large enough effect in the repeat runs; inconclusive means weak or mixed curves; inactive means no such curve, though single readings can be large; an effect the other way counts as inactive or inconclusive.
# Assays:
# [1] = qHTS assay for small molecules that induce genotoxicity in human embryonic kidney cells expressing luciferase-tagged ATAD5 (AID 651632); further: nearly all actives have a fitted effect of over 15% in size
# Procedure, shortened: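 HEK293T cells carrying luciferase-tagged ATAD5 were given compound or DMSO vehicle and incubated 16 hr at 37C, 5% CO2. Luciferase activity was read after 30 min at room temperature with Amplite; a rise signals genotoxic stress.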
# [2] = qHTS assay for small molecule agonists of the p53 signaling pathway - cell viability (AID 651633; calls by dose curve;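 further: p53RE-bla HCT reporter cells with a stable beta-lactamase p53 reporter; series mostly up to about 83 µM; nearly all actives have a fitted effect of over 30% in size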)
# Procedure, shortened: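 p53RE-bla cells were treated with compound for 16 hours at 37 C. Cytotoxicity was then measured as CellTiter-Glo luminescence after 30 min at room temperature.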
# [3] = qHTS assay for small molecules that induce genotoxicity in human embryonic kidney cells expressing luciferase-tagged ATAD5 - cell viability (AID 651634; calls by dose curve; further: nearly all actives have a fitted effect of over 25% in size; further: potency means the concentration at half of the fitted maximal effect)
# Procedure, shortened: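 HEK293T cells carrying luciferase-tagged ATAD5, 2,000 cells/well, exposed to compound for 15.5 hr at 37C. Viability read as live-cell protease activity by CellTiter-Fluor fluorescence after 30 min at 37C.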
# [4] = qHTS assay for small molecule disruptors of the mitochondrial membrane potential - cell viability (AID 720634; calls by dose curve;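 further: human HepG2 liver cancer cells; series mostly up to about 83 µM; nearly all actives have a fitted effect of over 20% in size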)
# Procedure, shortened: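 HepG2 cells, 2,000 per well, attached overnight, then treated 1 hr at 37 C, 5% CO2. Viability read as ATP by CellTiter-Glo luminescence after 30 min at room temperature. Read in the same wells as the m-MPI membrane-potential dye assay.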
# [5] = qHTS assay for small molecule disruptors of the mitochondrial membrane potential (AID 720635); further: potency means the concentration at half of the fitted maximal effect
# Procedure, shortened: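 HepG2 cells exposed to compound 1 hr at 37C, then Mito-MPS dye 30 min. Ratio read of aggregate (540/590 nm) versus monomer (490/535 nm) fluorescence.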
# [6] = qHTS assay to test for compound auto fluorescence at 590 nm (red) in HepG2 cells (AID 720674)
# Procedure, shortened: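 Fluorescence at 590 nm emission following 540 nm excitation was recorded from HepG2 wells one hour after compound transfer, with DMSO-only wells as vehicle and Rose Bengal sodium equivalency as the scale.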
# [7] = qHTS assay to test for compound auto fluorescence at 535 nm (green) in HepG2 cells (AID 720675)
# [8] = qHTS assay to test for compound auto fluorescence at 460 nm (blue) in HEK293 cells (AID 720678)
# Procedure, shortened: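 Cells were seeded and left to adhere for 4-5 hr at 37C. Compounds were then pin-transferred. After an overnight incubation at 37C under 5% CO2, intrinsic fluorescence at 405/460 nm was measured and referenced to triamterene.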
# [9] = qHTS assay to test for compound auto fluorescence at 590 nm (red) in HEK293 cells (AID 720679)
# Procedure, shortened: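 Each well held 2,000 HEK293 cells in medium containing 10% dialyzed FBS. Following 4-5 hr attachment at 37C, 23 nL test compound or DMSO was added; plates sat overnight, and red fluorescence (540/590nm) was recorded.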
SMILES,outcome [1],Potency [2],Potency [3],Potency [4],Potency [5],outcome [6],outcome [7],outcome [8],outcome [9],"fluorescence, relative to Rose Bengal [6]","fluorescence, % of fluorescein control [7]","fluorescence, % of triamterene [8]","fluorescence, % of fluorescent control [9]"
CN(C)CCc1c[nH]c2cccc(OP(=O)(O)O)c12,inactive,inactive,inactive,inactive,inactive,inactive,inactive,inactive,inactive,,,,
C[C@H](N)C(=O)c1ccccc1,inactive,inactive,inactive,inactive,inactive,inactive,inactive,inactive,,,,,
O=P(O)(O)CN(CP(=O)(O)O)CP(=O)(O)O,inactive,inactive,inactive,inactive,,,,,,-0.158% [at 18.6 µM],-0.0161% [at 18.6 µM],0.0178% [at 18.6 µM],0.149% [at 18.6 µM]
O=C(NC(=O)c1c(F)cccc1F)Nc1cc(Cl)c(F)c(Cl)c1F,inactive,inactive,inactive,inactive,,inactive,inactive,inactive,inactive,,,,
NNCc1ccccc1,,inactive,inactive,inactive,24.8 µM (active),inactive,inactive,inactive,inactive,,,,
CCCN1CCC[C@@H]2Cc3[nH]ncc3C[C@H]21,,inactive,inactive,,,inactive,inactive,inactive,,,,,
C[C@@H](N)[C@@H](O)c1ccccc1,,,,,inactive,,,,,-0.248% [at 18.6 µM],-0.0859% [at 18.6 µM],0.0027% [at 18.6 µM],
Cc1ccc(Cl)c(O)c1,,inactive,inactive,inactive,,inactive,inactive,inactive,,,,,
O=C(O)C(Cl)Br (stereo not given),,inactive,inactive,inactive,,,inactive,inactive,inactive,,,,
NCCOS(=O)(=O)O,inactive,inactive,inactive,,,inactive,inactive,inactive,inactive,,,,
C=CCN1CC[C@]23CCCC[C@H]2[C@H]1Cc1ccc(O)cc13,inactive,inactive,inactive,,,inactive,inactive,inactive,,,,,
CCCC[N+](=O)[O-],inactive,inactive,inactive,inactive,,inactive,inactive,inactive,inactive,,,,
CN(C)CCN(C)C,inactive,,inactive,inactive,,,inactive,inactive,,,,,
Cc1ccc2cc(C)ccc2c1,,inactive,inactive,inactive,,inactive,inactive,inactive,inactive,,,,
O=[N+]([O-])c1cccc(CCl)c1,,inactive,inactive,inactive,,inactive,inactive,inactive,inactive,,,,
CN=CNc1ccc(C)cc1C,inactive,inactive,inactive,,,,inactive,inactive,inactive,,,,
CCNc1nc(Cl)nc(NC(C)(C)C)n1,inactive,inactive,inactive,inactive,,inactive,inactive,inactive,inactive,,,,
O=C(NC(O)C(Cl)(Cl)Cl)NC(O)C(Cl)(Cl)Cl (stereo not given),inactive,inactive,inactive,,,inactive,inactive,inactive,inactive,,,,
O=c1[nH]c2ccccc2o1,inactive,,inactive,inactive,inactive,inactive,inactive,inactive,inactive,,,,
CCN[C@@H](C)Cc1cccc(C(F)(F)F)c1,,inactive,inactive,,inactive,inactive,inactive,inactive,inactive,,,,
CC(C)(N)Cc1ccc(Cl)cc1,inactive,inactive,inactive,,,inactive,inactive,inactive,inactive,,,,

SMILES,outcome [1],Potency [2],Potency [3],Potency [4],Potency [5],outcome [6],outcome [7],outcome [8],outcome [9],"fluorescence, relative to Rose Bengal [6]","fluorescence, % of fluorescein control [7]","fluorescence, % of triamterene [8]","fluorescence, % of fluorescent control [9]"
N#CN,inactive,inactive,inactive,,inactive,inactive,inactive,inactive,,,,,
C#CC(C)(C)O,inactive,inactive,inactive,,,inactive,inactive,inactive,inactive,,,,
CCOC(=O)COc1ccc(Cl)cc1Cl,inactive,inactive,inactive,,,,inactive,inactive,inactive,,,,
CC[C@@H](CO)NC(=O)[C@@H]1C=C2c3cccc4c3c(cn4C)C[C@H]2N(C)C1,,inactive,inactive,inactive,,,inactive,,inactive,,,,
CS(=O)(=O)c1ccc(C(=O)C2C(=O)CCCC2=O)c(Cl)c1COCC(F)(F)F,,inactive,inactive,,,inactive,inactive,inactive,inactive,,,,
CON(C)C(=O)Nc1ccc(Br)c(Cl)c1,inactive,inactive,inactive,,,inactive,inactive,inactive,inactive,,,,
CCCC(C)C1(CC)C(=O)N=C(S)NC1=O (stereo not given),,inactive,inactive,inactive,inactive,inactive,inactive,inactive,inactive,,,,
C=C(C)[C@H]1CN[C@H](C(=O)O)[C@H]1CC(=O)O,inactive,inactive,,inactive,,inactive,inactive,inactive,inactive,,,,
CC[C@H](O)C(C[C@H](C)N(C)C)(c1ccccc1)c1ccccc1,inactive,inactive,inactive,inactive,,,inactive,inactive,inactive,,,,
ClCCCCCCCl,inactive,,inactive,inactive,,inactive,inactive,inactive,inactive,,,,
CN(C)C1CCCCC1,,inactive,inactive,inactive,,inactive,inactive,inactive,inactive,,,,
CCOC(=O)C(Cl)Cc1cc(-n2nc(C)n(C(F)F)c2=O)c(F)cc1Cl (stereo not given),inactive,inactive,inactive,,,inactive,inactive,inactive,inactive,,,,
CN1C(=O)COc2c(C(=O)NC3CN4CCC3CC4)cc(Cl)cc21 (stereo not given),inactive,inactive,inactive,inactive,,,inactive,inactive,inactive,,,,
CCC(=O)c1ccc(Cl)cc1,inactive,,inactive,inactive,,inactive,inactive,inactive,inactive,,,,
COc1cc(CCN)cc(OC)c1OC,,inactive,inactive,inactive,inactive,inactive,inactive,inactive,inactive,,,,
O=C(O)c1c(Cl)ccc2cc(Cl)cnc12,inactive,,inactive,inactive,,inactive,inactive,inactive,inactive,,,,
CCN[C@H](C)Cc1cccc(C(F)(F)F)c1,inactive,inactive,inactive,inactive,,,inactive,inactive,inactive,,,,
CCOC1Oc2ccc(OS(C)(=O)=O)cc2C1(C)C (stereo not given),,inactive,inactive,inactive,inactive,inactive,inactive,inactive,inactive,,,,
CCC1(c2cccc(O)c2)CCCCN(C)C1 (stereo not given),,inactive,inactive,inactive,,,,,,0.128% [at 18.6 µM],0.0413% [at 18.6 µM],0.018% [at 18.6 µM],0.162% [at 18.6 µM]
CC(O)CCl (stereo not given),inactive,inactive,inactive,,,inactive,inactive,inactive,inactive,,,,
Cc1ccc(S(=O)(=O)N[C@@H](CCCCN)C(=O)CCl)cc1,,,29.8 µM (active),inactive,,inactive,inactive,inactive,inactive,,,,
